About 650 (54%) of roughly 1,200 compounds were called active. Roughly 5% stayed inconclusive and do not appear here.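 How the source made its calls: active means signal-lowering curve whose fitted half-maximal concentration is at or below ten times the top valid dose tested; inconclusive means flat curve with 30 to 70% inhibition, or poor fit; inactive means signal increase, flat within 30%, or potency beyond limit.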 The set was probably picked from earlier hits. Only a sample is shown. Potency and affinity values are given separately.
assay: inhibitors of LMP1-driven NF-kB reporter, dose response, cell-based, HEK293, luciferase, cherry-pick (AID 588343); settings: HEK293 LMP1 TES2 NF-kB luciferase reporter, 16 h; series mostly up to 35 µM

outcome, inactive:
C=CCN1CCc2cc(O)c(O)cc2C(c2ccccc2)C1 (stereo not drawn)
Cc1ccc(C)c(S(=O)(=O)N2CCN(C(=O)c3ccc(C)s3)CC2)c1
COc1ccccc1-c1ccccc1C1=CC(=O)CC(C)(C)C1=O
CCOC(=O)N1CCN(C(=O)C2CCC(=O)N(Cc3ccccc3OC)C2)CC1 (stereo not drawn)
COc1ccc(C(=O)NCCN2CCOCC2)cc1[N+](=O)[O-]
CNC(=O)c1[nH]cnc1C(=O)N[C@@H](CCCCNC(=O)OC(C)(C)C)C(=O)OC(C)(C)C
Cc1cccc(C)c1Nc1nc2ccccc2o1
OCc1cc(C(O)CNCCCCCCOCCCCc2ccccc2)ccc1O (stereo not drawn)
COc1ccccc1NC(=O)c1c(Nc2ccccc2C)sc(C(=O)Nc2cccc(Cl)c2)c1N
O=C(OCc1nc2ccccc2s1)[C@@H]1CCCN1S(=O)(=O)c1ccccc1F
C[C@@H](OC(=O)c1[nH]cnc1C(=O)N1CCc2ccccc2C1)c1ccccc1
O=C(Nc1ccc(Cl)cc1)c1ccco1
CSCCC(NC(=O)c1ccco1)C(=O)OCC(=O)Nc1ncc(Cl)c(C)c1Cl (stereo not drawn)
C[C@H]1C[C@H]2[C@@H]3CCC4=CC(=O)C=C[C@]4(C)[C@@]3(F)[C@@H](O)C[C@]2(C)[C@@]1(O)C(=O)CO
CCn1c(CCNC(=O)c2ccc(OC)cc2)nnc1SCc1ccc(Cl)cc1Cl
CCC(Oc1ccccc1)C(=O)NC1CCSC1=O (stereo not drawn)
CC1=C(C)C(OCCCl)N(c2cc(O)c(Cl)cc2F)C1=O (stereo not drawn)
CC(C)Cc1ccc([C@H](C)C(=O)O)cc1
O=C(C[n+]1ccccc1)N/N=C/c1ccc(O)cc1
Cc1ccc(CNC(=O)C2CCN(S(=O)(=O)c3c(C)noc3/C=C/c3ccco3)CC2)cc1
C[C@@H]1CN([C@@H](C)CO)C(=O)c2cc(NC(=O)Nc3ccccc3)ccc2O[C@H]1CN(C)C(=O)Nc1cccc2ccccc12
O=C(NN1C(=O)C2C3C=CC(C4CC34)C2C1=O)c1cccc(Cl)c1 (stereo not drawn)
Nc1ccc(CCNc2ncnc3c2ncn3[C@@H]2O[C@H](CO)[C@@H](O)[C@H]2O)cc1
Nc1ccn(C2CCCO2)c(=O)n1 (stereo not drawn)
NC(=O)c1ncn([C@@H]2O[C@H](CO)[C@@H](O)[C@H]2O)n1
CCOc1ccccc1/C=C/c1onc(C)c1S(=O)(=O)N1CCC(C(=O)N(CC)CC)CC1
COc1nc(Nc2nc3ccccc3c(=O)[nH]2)nc2ccc(C)cc12
CCCC(=O)NCCCc1nc2ccccc2n1C
COc1c(S(=O)(=O)N2CCN(c3ccc(F)cc3)CC2)ccc(Cl)c1Cl
O=C(CCCOc1ccccc1)N1CCN(c2ccccc2)CC1
Cc1ccc(NC(=S)Nc2cccc(S(=O)(=O)Nc3c(C)n(C)n(-c4ccccc4)c3=O)c2)cc1
Cc1cccc(NC(=O)Nc2c(C)n(C)n(-c3ccccc3)c2=O)c1C
C/C(=N\NS(=O)(=O)c1ccc([N+](=O)[O-])cc1)c1cccs1
O=C(CCNc1cccc(F)c1)c1cc2ccccc2o1
Cc1ccccc1CC(=O)NCc1cccnc1
COc1ccc(-c2ccc3c(c2)S(=O)(=O)c2cccc(C(=O)NCc4cc(C)oc4C(F)(F)F)c2C3=O)cc1OC
Cc1ccc(N2CCCCn3c2nc2c3c(=O)n(CC(=O)O)c(=O)n2C)cc1
Cc1ccnc(N/C=C(/NC(=O)c2ccccc2)C(=O)N/N=C\c2ccc(F)cc2)n1
COc1ccc(-c2cc(C(F)(F)F)n3nc(C(=O)N4CCOCC4)nc3n2)cc1
O=C(Nc1nnc(N2CCCCCC2)s1)c1cc(-c2ccc(Br)cc2)on1
COCCCNC(=O)CN1C(=O)COc2ccc(S(=O)(=O)N3CCOCC3)cc21
CCCSc1nc2cc(S(=O)(=O)N3CCOCC3)ccc2n1CC
CN(C)CCN(Cc1ccc(Cl)cc1)c1ccccn1
COc1ccc(CC(C)NCC(O)c2ccc(O)c(NC=O)c2)cc1 (stereo not drawn)
CCOC(=O)C1=C(C)NC(C)=C(C(=O)OCC)C1c1cn(-c2ccccc2)nc1-c1ccco1
O=C(CSc1nnc(-c2cccc(S(=O)(=O)N3CCOCC3)c2)n1C1CCCCCC1)NCc1ccccc1
O=C(Nc1cc(S(=O)(=O)N2CCOCC2)ccc1Cl)c1ccncc1
N=c1c(-c2nc3ccccc3[nH]2)cc(C(=O)c2cccs2)nn1-c1ccccc1
Cc1cc(NC(=O)c2ccc(C)s2)n(-c2nc3ccccc3[nH]2)n1
CCCC(=O)NCCCc1nc2ccccc2[nH]1
O=c1cc(Cl)nc2ccccn12
COc1ccc2[nH]c3c(=O)n(CCCCC(=O)N4CCC(C(N)=O)CC4)c(=S)[nH]c3c2c1
O=C(Cc1ccc(Cl)cc1)NCC(=O)N1CCCCC1
Cc1ccccc1N(C(=O)c1snc(C(N)=O)c1N)C(C(=O)NC1CCCCC1)c1ccc(O)cc1 (stereo not drawn)
S=C1SCN(Cc2ccccc2)CN1Cc1ccco1
CCOc1cc(/C=C2/C(=N)N3N=C(CC)SC3=NC2=O)ccc1OC(=O)c1ccco1
COc1ccc(CCC(=O)Nc2ccc(C)c([N+](=O)[O-])c2)cc1
CC(=O)Oc1ccc(C(=O)Nc2cccnc2)cc1
O=C(COc1ccc2ccccc2c1)NCCNC(=O)COc1ccc2ccccc2c1
CNC(=O)C1=NCCCc2cc(OC)c(OC)cc21
O=C(NC1CCCCC1)N1CCN(c2ccc([N+](=O)[O-])cc2)CC1
COc1ccc(-n2nc(C(=O)c3cccs3)cc(-c3nc4ccccc4[nH]3)c2=N)cc1
CNC(=S)N1N=C(c2cccs2)CC1c1ccc(F)cc1 (stereo not drawn)
O=C(CN1C(=O)C2C3C=CC(C3)C2C1=O)NCCC1=CCCCC1 (stereo not drawn)
O=C(COC(=O)c1ccc(S(=O)(=O)NCc2ccco2)cc1)Nc1ccc(Cl)cn1
O=C(CN(Cc1cccs1)C(=O)CNS(=O)(=O)c1ccccc1)NCc1ccco1
CCOc1ccc(NC(=O)Cn2cc(C(=O)CC)c3ccccc32)cc1
CC(=O)Nc1ccc(OCC(O)CNC(C)C)cc1 (stereo not drawn)
Cc1ccnc(NC(=O)c2cccc(NC(=O)c3ccc(Cl)c(Cl)c3)c2)c1
Cc1cc(OCC(=O)Nc2cnn(CCCC(=O)O)c2)ccc1Cl
COC(=O)c1cccc(COC(=O)c2ccccc2NC(=O)c2ccco2)c1
COc1ccc(NC(=O)Cn2nnc(C(=O)NCc3ccccc3)c2N)c(OC)c1
COc1cccc(-c2nc(NCc3ccccc3)c3ccccc3n2)c1O
C=CCN(c1ccc(C(=O)Nc2ccc3c(c2)n(C)c(=O)n3C)cc1)S(C)(=O)=O
COc1ccc(C(CNC(=O)Nc2ccccc2)N2CCN(C)CC2)cc1 (stereo not drawn)
COc1ccc(NC(=O)NCCN2CCc3ccccc3C2)cc1
COc1ccc(NC(=O)C[C@H]2C(=O)N(CCc3ccccc3)C[C@@H]2c2ccc(OC)cc2)cc1
Cn1cccc1CC(=O)NNC(=S)Nc1ccccc1Cl
O=C(Nc1ccc2c(c1)C(=O)OC2)c1ccc(C(F)(F)F)cc1
CCNc1nc(CN2CCOCC2)nc2sc3c(c12)CCC3
COc1cccc(C2Nc3ccc4ccccc4c3C3=C2C(=O)CC(C)(C)C3)c1OCC(=O)O (stereo not drawn)
O=C(CN1C(=O)CCOc2ccccc21)Nc1ccc(Cl)c(S(=O)(=O)N2CCOCC2)c1
COc1ccc(C(c2sc3nc(C)nn3c2O)N2CCC(C(N)=O)CC2)cc1OC (stereo not drawn)
CC1=C(CC(=O)O)c2cc(F)ccc2C1=Cc1ccc(S(C)(=O)=O)cc1
O=C(Nc1ncc(Br)s1)C(Cc1ccccc1)n1cccc1 (stereo not drawn)
COc1ccc(NC(=O)N(CCN2CCCC2)Cc2cc3cc(OC)c(OC)cc3[nH]c2=O)cc1
CCOC(=O)c1cc(-c2ccccc2)n(CC(=O)Nc2cccc(OC)c2)c1C
CC(=NNC(=S)N1CCCCCC1)c1cccc2cccnc12
COc1ccc(OC)c(S(=O)(=O)NC(C)CCc2ccccc2)c1 (stereo not drawn)
Cc1ccc2oc(C(=O)Nc3ccc(S(=O)(=O)Nc4onc(C)c4C)cc3)c(C)c2c1
O=C(NCC1CCOCC1)c1ccc(OC2CCN(Cc3ccccn3)CC2)cc1
COCCCNCC1C(Oc2ccc(Cl)cc2)C(=O)N1c1ccccc1C (stereo not drawn)
Cc1sc2ncn(CC(=O)N3CCC(C(N)=O)CC3)c(=O)c2c1S(=O)(=O)N1CCOCC1
CCN(Cc1ccncc1)C(=O)CCc1ccccc1
Cc1ccc(CCNC(=O)CCc2nc3ccccc3[nH]2)cc1
CN(C)S(=O)(=O)c1ccc(Cl)c(C(=O)NCCNC(=O)c2cc(S(=O)(=O)N(C)C)ccc2Cl)c1
COc1cc(N)c(Cl)cc1C(=O)NC1CCN(Cc2ccccc2)CC1
NC(=O)CC(NC(=O)c1ccccc1)c1ccc(NC2CCN(Cc3ccccc3)CC2)c([N+](=O)[O-])c1 (stereo not drawn)
O=C(N/N=C(/CC(=O)c1cccs1)C(F)(F)F)c1ccc(O)cc1
Cn1c(=O)[nH]c(=O)c2c1nc(CN1CCOCC1)n2CCCc1ccccc1
CN1CCN(CCOc2ccc(Cc3ccccc3)cc2)CC1
CCn1c2ccccc2c2cc(NC(=O)c3ccccc3-c3ccccc3C(=O)O)ccc21
CS(=O)(=O)N(CC(=O)Nc1ccc(F)cc1F)C1CCCCC1

— PubChem BioAssay AID588343 (Broad Institute, 2011)
